# Data reported in the supplement of paper PMC6555819.
# Tests used:
# Test in all cases: PBM binding z-score (relative to random genomic background probes); higher = stronger binding; sequences stand for … in GC…GCGATTGACAGCGTAGAATGAAGG
# [1] = tested on: FXR:RXRa (NR concentration 270 nM, RXRa partner concentration 90 nM)
# Summary of the method: (§1)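 For binding z-scores, the reference was random background probes on custom Agilent 4×180K protein-binding microarrays. These arrays were incubated 1 h with ligand-free nuclear receptor dimers in PBS pH 7.4, 2% milk, 0.02% Triton X-100, 1 mM DTT, 0.2 mg/mL BSA and 0.4 mg/ml salmon testes DNA. Fluorescence was scanned after antibody detection of each partner (one per run) and regression-normalized.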
# [2] = tested on: LXRa:RXRa (NR concentration 270 nM, RXRa partner concentration 90 nM)
# Summary of the method: as §1
# [3] = tested on: LXRa homodimer (NR concentration 270 nM)
# Summary of the method: as §1
# [4] = tested on: LXRb:RXRa (NR concentration 270 nM, RXRa partner concentration 90 nM)
# Summary of the method: as §1
# [5] = tested on: LXRb homodimer (NR concentration 270 nM)
# Summary of the method: as §1
# [6] = tested on: PPARa:RXRa (NR concentration 270 nM, RXRa partner concentration 90 nM)
# Summary of the method: as §1
# [7] = tested on: PPARg:RXRa (NR concentration 180 nM, RXRa partner concentration 90 nM)
# Summary of the method: as §1
# [8] = tested on: PPARg:RXRa 270nM:90nM, anti-RXR (NR concentration 270 nM, RXRa partner concentration 90 nM)
# Summary of the method: as §1
# [9] = tested on: PPARg:RXRa 30nM:10nM, anti-RXR (NR concentration 30 nM, RXRa partner concentration 10 nM)
# Summary of the method: as §1
# [10] = tested on: PPARg:RXRa 90nM:30nM, anti-RXR (NR concentration 90 nM, RXRa partner concentration 30 nM)
# Summary of the method: as §1
# [11] = tested on: PPARg:RXRa DBDmut IVT, anti-RXR (DBD mutation: RXRa K156A/R161A, NR concentration 270 nM, RXRa partner concentration 90 nM)
# Summary of the method: as §1
# [12] = tested on: PPARg:RXRa IVT, anti-PPARg (NR concentration 270 nM, RXRa partner concentration 90 nM)
# Summary of the method: as §1
# [13] = tested on: PPARg DBDmut:RXRa IVT, anti-PPARg (DBD mutation: PPARg1 K132A/R137A, NR concentration 270 nM, RXRa partner concentration 90 nM)
# Summary of the method: as §1
# [14] = tested on: PPARg DBDmut IVT, anti-PPARg (DBD mutation: PPARg1 K132A/R137A, NR concentration 270 nM)
# Summary of the method: as §1
# [15] = tested on: PPARg homodimer (NR concentration 180 nM)
# Summary of the method: as §1
# [16] = tested on: PXR:RXRa (NR concentration 270 nM, RXRa partner concentration 90 nM)
# Summary of the method: as §1
# [17] = tested on: PXR homodimer (NR concentration 270 nM)
# Summary of the method: as §1
# [18] = tested on: RARa:RXR (NR concentration 270 nM, RXRa partner concentration 90 nM)
# Summary of the method: as §1
# [19] = tested on: RARa homodimer (NR concentration 270 nM)
# Summary of the method: as §1
# [20] = tested on: RARb:RXRa (NR concentration 270 nM, RXRa partner concentration 90 nM)
# Summary of the method: as §1
Sequence,PBM binding z-score [1],PBM binding z-score [2],PBM binding z-score [3],PBM binding z-score [4],PBM binding z-score [5],PBM binding z-score [6],PBM binding z-score [7],PBM binding z-score [8],PBM binding z-score [9],PBM binding z-score [10],PBM binding z-score [11],PBM binding z-score [12],PBM binding z-score [13],PBM binding z-score [14],PBM binding z-score [15],PBM binding z-score [16],PBM binding z-score [17],PBM binding z-score [18],PBM binding z-score [19],PBM binding z-score [20]
AGAATGCGGTTACCAAAGATCAGGGAAACGCTTG,-0.546,1.96,-0.607,-0.204,-0.992,0.0564,0.562,0.104,-0.151,-0.17,-0.0849,-0.0394,-0.888,-0.42,-0.659,-0.382,-0.939,-0.221,-0.366,0.18
TCTTGTAGATCAAGTAGGTTAAGAAAGCCTGAGT,0.567,0.521,0.138,0.441,-0.306,1.17,-0.25,1.46,2.57,2.04,2.13,2.44,0.611,0.864,0.365,0.513,0.364,0.645,0.0237,0.154
GGAACGACGGCAAAGTTGATAGCATCTGTCGACG,-0.522,-0.556,-0.557,-0.755,-0.926,0.00733,1.01,1.58,0.147,1.28,-0.332,-0.552,-0.0147,-1.18,-0.573,-0.362,-0.756,0.0195,-0.6,-0.341
TCATATAGGTAAACAGGAGAAAGTCCGTAAGTTA,0.871,0.628,-0.02,0.291,-0.116,0.987,1.23,2.26,3.93,3.07,4.08,2.77,0.715,0.615,0.67,0.188,0.377,0.0372,0.767,0.292
TCTAGCAGGCCAGAGGGTCACTCAGGAGGTACGG,1.25,1.15,-0.544,0.792,-1.23,2.35,1.43,2.66,2,2.55,1.15,0.889,-0.476,-0.637,0.195,1.35,-0.32,2.12,-0.425,2.28
CGAGACAGGTGAGAAGGTAACTCAGCCTCGATTA,-0.0468,-0.124,-0.337,-0.343,-0.761,0.591,0.452,0.452,-0.196,0.138,0.944,0.575,-0.719,-0.428,0.307,-0.433,-0.255,-0.528,-0.321,0.602
GGAACGAGGGCATTCGCGTTGATAGCATGGCGAT,0.794,1.04,-0.65,0.18,-0.618,1.5,0.776,0.655,-0.361,0.136,2.08,1.86,-0.525,-0.616,-0.126,0.744,-0.0684,0.449,-0.431,1.71
AGAATGAGGTTACCAAAGATAAGGGAAACGCTTG,1.56,1.65,-0.398,1.2,-0.13,3.46,2.87,2.43,0.9,1.9,3.63,3.34,0.848,0.91,1.01,0.851,0.109,1.68,0.445,1.73
TCTTGTAGATCAACAGGTTAAGAAAGCTGGCCAA,0.41,0.634,-0.164,0.757,-0.124,1.33,0.000535,1.83,2.88,2.37,1.96,0.82,0.047,0.206,0.081,0.51,0.0471,0.981,-0.173,0.375
TCTCGGACGACACGAAAGGTCAGAGCTCGACATC,2.91,3.74,2.39,3.3,0.313,3.69,1.12,2.86,2.84,2.66,1.5,1.09,-0.234,0.0466,3.29,3.8,0.286,4.66,2.43,3.86
TGAATGTGGTTAAAGATCAGGGAACGTGGCGTCG,-0.133,-0.264,0.0303,-0.186,0.696,0.692,1.33,2.69,1.45,2.47,-0.308,0.475,0.142,1.06,0.818,-0.282,-0.00828,-0.185,0.484,-0.112
CGATCTAGGTCATCCAGGACAGTGAATACATTGA,4.46,2.5,0.582,2.09,0.272,4.82,7.36,6.3,3.7,5.8,7.91,8.21,6.15,1.47,2.27,2.13,1.59,2.41,0.582,3.89
GGAACGAGGGCAAGTAGATAGCAGAGTTTGATGG,0.456,0.278,-0.397,-0.016,-0.00645,1.36,1.21,0.904,0.0838,0.493,3.61,2.59,-0.498,-0.505,-0.0596,0.344,0.589,0.247,-0.258,2.46
